# From PubChem BioAssay
# FLuc counter = firefly luciferase modulation, counter-screen for miR-21 project; P08659; Potency, µM (series often up to 57.5 µM), most hits filed as inhibitors; purified FLuc, Km substrates, luminescence inhibition; 360,000 tested, 6.9% active; further: nearly all actives have a fitted effect of over 55% in size
# Target sequence (P08659 whole entry, looked up): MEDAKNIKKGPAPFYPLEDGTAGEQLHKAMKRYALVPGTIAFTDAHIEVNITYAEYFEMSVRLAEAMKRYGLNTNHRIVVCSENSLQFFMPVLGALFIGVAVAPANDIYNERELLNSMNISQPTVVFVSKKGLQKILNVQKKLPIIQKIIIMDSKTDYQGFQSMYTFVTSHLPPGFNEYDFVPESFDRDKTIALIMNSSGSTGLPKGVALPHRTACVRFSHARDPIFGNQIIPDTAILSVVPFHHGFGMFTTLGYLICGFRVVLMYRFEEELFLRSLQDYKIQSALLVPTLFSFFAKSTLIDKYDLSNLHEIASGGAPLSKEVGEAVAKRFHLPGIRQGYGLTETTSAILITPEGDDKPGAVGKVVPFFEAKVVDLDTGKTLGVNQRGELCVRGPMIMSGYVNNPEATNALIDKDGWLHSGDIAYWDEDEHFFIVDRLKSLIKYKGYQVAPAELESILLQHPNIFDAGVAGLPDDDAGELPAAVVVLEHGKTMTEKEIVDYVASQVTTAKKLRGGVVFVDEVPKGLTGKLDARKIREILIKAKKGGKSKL
#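 Purified P. pyralis luciferase, 10 nM final, with Km-level 10 uM D-luciferin and 10 uM ATP in 50 mM Tris acetate pH 7.5, 10 mM Mg acetate, 0.01% Tween-20, 0.05% BSA; 6-point qHTS titration about 60 µM downward; luminescence read.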
# Rab9 promoter act = activators of Rab9 promoter; 320,000 tested, 2.8% active; Huh7 Rab9 promoter-luciferase reporter, luminescence, 24 h; Potency, µM (series often up to 9.22 µM), actives largely listed as activators; further: nearly all actives have a fitted effect of over 60% in size
#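 Luminescence from Amplite-detected luciferase (10 minutes, ambient) reports Rab9 promoter activation. Before that, stable Rab9-luciferase Huh7 cells (1500/well, reduced-serum OP-MEM I plus 10% FBS) were exposed to compound for 24 hours at 37C.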
# p53 reactivation = restores transcriptional activity of mutant p53 | H1299 p53-A138V BP100-luciferase reporter, luminescence, 24 h | Potency, µM (top dose mostly 92.2 µM), actives largely listed as activators | 320,000 tested, 0.063% active | AID 504706; further: nearly all actives have a fitted effect of over 45% in size
#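 p53-null H1299 cells stably carrying temperature-sensitive p53-A138V and a BP100-luciferase reporter were pinned with compounds (4-point, 1:5 series) and held 24 hrs at 37 deg C. Luminescence was read 10 min after detection reagent.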
# NPC1 promoter act = activators of NPC1 promoter. Huh7 NPC1 promoter luciferase reporter, 24 h. AID 485313. 320,000 tested, 2.4% active. Potency, µM (titrated, usually from 9.22 µM), hits mostly activators; further: nearly all actives have a fitted effect of over 60% in size
#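 Luciferase expression driven by the NPC1 promoter was measured in stably transfected Huh7 cells after a 24 h compound incubation, using a luciferase reagent and a luminescence read.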
# ELG1 genotox = inducers of genotoxicity in HEK293T ELG1-luciferase cells; 330,000 tested, 1.3% active; Potency, µM (doses to about 46 µM), usual class: activators; HEK293T ELG1-luciferase reporter, luminescence, 16 h; AID 504466; further: nearly all actives have a fitted effect of over 60% in size
#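 16 hr compound incubation (37 °C, 5% CO2) of HEK293T cells carrying luciferase-tagged ELG1; luciferase then measured by ONE-Glo luminescence after 30 min at RT.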
# SMN2 splice enh = SMN2 splice variant enhancement; HEK293 SMN2-luciferase splicing reporter, luminescence, 30-36 h; 210,000 tested, 2.8% active; Potency, µM (titrated, usually from 46.1 µM), hits mostly activators; further: nearly all actives have a fitted effect of over 55% in size
#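 HEK293 cells carry an SMN2 minigene-luciferase reporter in which exon 7 inclusion puts luciferase in frame. Cells were seeded at 2000 cells/well, attached for 10-12 hours, then exposed to compounds for 30-36 hours at 37C before ONE-Glo luminescence.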
# Hits are given with their value; . = inactive; ? = inconclusive; / = no result given; [ ] = dose if it differs, or a comment. In the library only some 7.3% were active in any assay of this set; here they are far more common. The call rests on the fitted dose curve; in most records, active means well fitted curve in the direction sought with a large enough effect; inconclusive means small, poorly fitted or top-dose-only effect, or another doubt; inactive means no such curve, though single readings can be large; an effect the other way counts as inactive or inconclusive.
SMILES,FLuc counter,Rab9 promoter act,p53 reactivation,NPC1 promoter act,ELG1 genotox,SMN2 splice enh
O=C(COc1ccccc1[N+](=O)[O-])Nc1ccc(Br)cc1,9.5µM,3.2µM,.,?,?,/
CC1CCCCN1C(=O)c1cc(-c2ccc3c(c2)OCO3)on1 (centres undefined),3.79µM,0.891µM,?,0.631µM,11.6µM,/
COc1ccccc1Oc1ccc2c(c1)C(=O)N(CC1CCCO1)C2=O (centres undefined),19µM,.,.,.,.,/
COC(=O)CSc1nnc(-c2cccc(NC(=O)c3ccc(C)cc3)c2)n1C,24µM,.,.,.,.,.
CCCCn1cnc2c(sc3nc4c(cc32)CSC(C)(C)C4)c1=O,1.1µM,1.1µM,?,0.63µM,?,4µM
Cc1ccc(OCCSc2ncccn2)c(C)c1,2.13µM,0.501µM,.,0.631µM,?,3.16µM
CCc1ccccc1NC(=O)c1cnc(N2CCCCC2)c2ccccc12,.,/,/,/,/,/
CCCCOc1ccccc1C(=O)Nc1onc2c1CCCC2,.,/,/,/,/,.
CCOc1ccc2nc(N3CCCC(C(=O)NCCc4ccc(SC)cc4)C3)sc2c1 (centres undefined),.,/,/,/,/,20µM
O=C(O)c1cccc([N+](=O)[O-])c1C(=O)Nc1nc2ccccc2s1,.,.,?,.,.,.
Cc1ccc(-c2nnn3c2nc(Cl)c2ccccc23)cc1,?,.,.,.,.,.
COc1ccc(-c2noc(CCC(=O)Nc3cc(Cl)c(OC)cc3OC)n2)cc1,8.49µM,.,.,.,?,.
N/C(=N\OC(=O)CC1CCCCC1)c1cccnc1,13µM,.,.,.,.,.
O=C(CNC(=O)c1ccc2c(c1)OCCO2)N/N=C/c1ccc(O)cc1O,.,.,.,.,.,.
NC(=O)c1ccccc1NC(=O)COC(=O)C1(c2ccccc2)CC1,.,.,.,.,.,/
Cc1cc(OCC(=O)N2CCOCC2)ccc1NC(=O)C1CCCCC1,.,.,.,.,.,.
COc1ccc2cc(C(=O)c3ccccc3)c(=O)oc2c1,?,?,?,?,?,.
COc1ccc(Nc2oc(COc3ccc(C)cc3)nc2C#N)cc1,.,.,?,.,.,.
CCOc1ccc2nc(N3CCCC(C(=O)Nc4ccc(OC)cc4)C3)sc2c1 (centres undefined),1.51µM,/,/,/,/,.
Fc1ccc(-c2nc3n(n2)Cc2ccccc2-3)cc1,0.6µM,?,?,?,0.41µM,2.8µM
C[N+]1(C)CCc2cc(O)c(O)cc2[C@H]1Cc1ccc(O)c(O)c1,/,/,/,/,/,.[9.22 µM]
COc1cc(C(=O)Nc2cccc(-c3nc4cc(C)ccc4o3)c2C)cc(OC)c1OC,0.953µM,.,.,.,.,.
O=C(/C(=C\c1ccccc1)c1nc2ccccc2[nH]1)c1ccc(Cl)cc1,.,?,?,2.82µM,?,.
Cc1ccc(-c2ccc(CO)o2)cc1N,.,.,.,.,.,.
CN(C)C(CNC(=O)c1ccc(NC(=O)c2cccs2)cc1)c1ccccc1 (centres undefined),.,.,.,.,.,/
SMILES,FLuc counter,Rab9 promoter act,p53 reactivation,NPC1 promoter act,ELG1 genotox,SMN2 splice enh
COc1cc(/C=C2/C(=N)N3C(=NC2=O)SN=C3S(=O)(=O)C(C)C)ccc1OC(=O)c1ccco1,13µM,.,.,.,.,/
CCNC(=O)c1ccc(NC(=O)CC2SC(N3CCCCC3)=NC2=O)cc1 (centres undefined),.,.,.,.,.,/
Cc1cccc(CC(=O)NC2CC(=O)N(c3ccccc3)C2)c1 (centres undefined),.,/,/,/,/,/
CC(C)c1ccc(NC(=O)C2=NNC(=O)CC2)cc1,12µM,3.16µM,.,2.82µM,?,/
Cc1nc(C)c(-c2csc(N)n2)s1,.,.,.,.,.,/
Nc1c(C(=O)Nc2ccc(Cl)c(C(=O)O)c2)sc2nc3c(cc12)CCCC3,2.7µM,?,.,?,.,/
